Compounds without any hit were thinned out: in the full panel of roughly 83,000, 20% have a hit.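 Results are percent growth after 48 hours of single-concentration exposure. 100 means growth as in untreated cells, lower positive values show inhibition; negative values down to -100 show cell death.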 A number with no mark means an inactive call. Calls of active or inactive are those of the source. Rule for the calls: active = growth percent below 10; inactive = the rest.
Experiments:
Assay in all cases: NCI-60 one-dose screen, 48 h (100 = growth as untreated, 0 = no growth, -100 = all killed)
[1] = test system: SK-MEL-2 melanoma; conditions: 10 µM unless noted
[2] = test system: EKVX NSCLC; conditions: 10 µM unless noted
[3] = test system: SN12C renal; conditions: 10 µM unless noted
[4] = test system: UO-31 renal; conditions: 10 µM unless noted
[5] = test system: TK-10 renal; conditions: 10 µM unless noted
[6] = test system: ACHN renal; conditions: 10 µM unless noted
[7] = test system: CAKI-1 renal; conditions: 10 µM unless noted
[8] = test system: CCRF-CEM leukemia; conditions: 10 µM unless noted
[9] = test system: MOLT-4 leukemia; conditions: 10 µM unless noted
[10] = test system: SR leukemia; conditions: 10 µM unless noted
[11] = test system: RPMI-8226 leukemia; conditions: 10 µM
[12] = test system: OVCAR-8 ovarian; conditions: 10 µM unless noted
[13] = test system: OVCAR-5 ovarian; conditions: 10 µM unless noted
[14] = test system: OVCAR-4 ovarian; conditions: 10 µM unless noted
[15] = test system: IGROV1 ovarian; conditions: 10 µM unless noted
[16] = test system: OVCAR-3 ovarian; conditions: 10 µM unless noted
[17] = test system: HS 578T breast; conditions: 10 µM unless noted
[18] = test system: NCI/ADR-RES ovarian; conditions: 10 µM unless noted
[19] = test system: SK-OV-3 ovarian; conditions: 10 µM

COc1ccc(C2=NOC(CC(=O)N(CCO)CCO)C2)cc1OC1CCCC1 (stereo not given)
growth [1]: 106%
growth [2]: 91.5%
growth [3]: 104%
growth [4]: 88.3%
growth [5]: 98.9%
growth [6]: 104%
growth [7]: 99.5%
growth [8]: 112%
growth [9]: 125%
growth [10]: 106%
growth [11]: 106%
growth [12]: 102%
growth [13]: 98.5%
growth [14]: 102%
growth [15]: 106%
growth [16]: 114%
growth [17]: 99.2%
growth [18]: 101%

O=C1/C(=C/c2ccc([N+](=O)[O-])cc2)Oc2ccc(O)cc21
growth [1]: 104%
growth [2]: 91.9%
growth [3]: 85.8%
growth [4]: 70.4%
growth [5]: 17.8%
growth [6]: 82.3%
growth [7]: 5.52% (active)
growth [8]: 72.5%
growth [9]: 18.7%
growth [10]: 43%
growth [11]: 34%
growth [12]: 90.7%
growth [13]: -9.84% (active)
growth [15]: 18%
growth [16]: 16.7%
growth [17]: 97.2%
growth [18]: 89%

CC(=O)OC[C@]1(C)C=C2C(=O)[C@](C)(O)C3(CC3)C(C)=C2[C@H]1OC(C)=O
growth [1]: 103%
growth [2]: 114%
growth [3]: 83.6%
growth [4]: 41.5%
growth [5]: 99.1%
growth [6]: 51.3%
growth [7]: 84.2%
growth [8]: 95.1%
growth [9]: 109%
growth [10]: 62.8%
growth [11]: 84.1%
growth [12]: 75.9%
growth [13]: 91.3%
growth [15]: 91.1%
growth [16]: 94.9%
growth [17]: 96%
growth [18]: 75%

Cc1cccc2c(=O)c3c(sc12)c(NCCNCCO)nc1ccccc13
growth [1]: 79.3%
growth [2]: 41.6%
growth [3]: 33.4%
growth [4]: 29.6%
growth [5]: 34.9%
growth [6]: -19.2% (active)
growth [7]: 22.1%
growth [8]: 13.7%
growth [9]: -31.1% (active)
growth [10]: -44.1% (active)
growth [11]: -34.2% (active)
growth [12]: 34%
growth [13]: 64.9%
growth [15]: 16.1%
growth [16]: 45.1%
growth [17]: 54.5%
growth [18]: 45.1%

N#Cc1c(-c2cccc(F)c2)cc(-c2ccc(Br)s2)[nH]c1=O
growth [1]: 60%
growth [2]: 89.3%
growth [3]: 92.4%
growth [4]: 74.1%
growth [5]: 108%
growth [6]: 91.9%
growth [7]: 49.8%
growth [8]: 90.7%
growth [9]: 82.6%
growth [10]: 40.7%
growth [11]: 73.9%
growth [12]: 83.3%
growth [13]: 102%
growth [14]: 92%
growth [15]: 67.3%
growth [17]: 69%
growth [18]: 44.7%

O=c1c2cc(F)ccc2oc2c(NCCNCCO)nc3ccccc3c12
growth [1]: 84.7%
growth [2]: 50.9%
growth [3]: 37.7%
growth [4]: 37.1%
growth [5]: 71.3%
growth [6]: 19.1%
growth [7]: 30.2%
growth [8]: 30.9%
growth [9]: -0.96% (active)
growth [10]: -28.7% (active)
growth [11]: 32.1%
growth [12]: 34.1%
growth [13]: 60.6%
growth [14]: 37.3%
growth [15]: 37%
growth [16]: 55%
growth [17]: 67.1%
growth [18]: 48.9%

COC(=O)c1c2c(c(C)[n+]([O-])c1C)C(=O)C=C(NCc1ccc(Cl)cc1)C2=O
growth [1]: -30.9% (active)
growth [2]: -50% (active)
growth [3]: -84.9% (active)
growth [4]: -9.07% (active)
growth [5]: 21.7%
growth [6]: -19.1% (active)
growth [7]: -3.15% (active)
growth [8]: -6.94% (active)
growth [9]: -32.2% (active)
growth [10]: 3.91% (active)
growth [11]: -16.2% (active)
growth [12]: 2.34% (active)
growth [13]: -69% (active)
growth [15]: -50.9% (active)
growth [16]: -28.6% (active)
growth [17]: -19% (active)
growth [18]: -15.1% (active)

COC(=O)c1c2c(c(C)[n+]([O-])c1C)C(=O)C=C(NCc1ccc(F)c(Cl)c1)C2=O
growth [1]: -42.8% (active)
growth [2]: -63.3% (active)
growth [3]: -85.7% (active)
growth [4]: -49.5% (active)
growth [5]: 21.2%
growth [6]: -38.4% (active)
growth [7]: -16.1% (active)
growth [8]: -2.7% (active)
growth [9]: -35.6% (active)
growth [10]: -1.19% (active)
growth [11]: -32.7% (active)
growth [12]: -21.2% (active)
growth [13]: -91.8% (active)
growth [15]: -55.2% (active)
growth [17]: -24.2% (active)
growth [18]: -18.6% (active)

COc1cc(-c2nc(Nc3nc4ccccc4[nH]3)nc(N)c2C#N)cc(OC)c1OC
growth [1]: 59.2%
growth [2]: 74.5%
growth [3]: 92.8%
growth [4]: 69.9%
growth [5]: 80.6%
growth [6]: 61.7%
growth [7]: 56.9%
growth [8]: 70.1%
growth [11]: 69.8%
growth [12]: 79.6%
growth [13]: 101%
growth [14]: 72.8%
growth [19]: 52.6%
growth [15]: 43%
growth [16]: 15.1%
growth [18]: 97.9%

CCCCOC(=O)C1OC(Oc2ccc3c(C)cc(=O)oc3c2)[C@@H](OC(C)=O)C(OC(C)=O)C1OC(C)=O (stereo not given in full)
growth [1]: 103%
growth [2]: 89.5%
growth [3]: 99.6%
growth [4]: 87.1%
growth [5]: 99.2%
growth [6]: 101%
growth [7]: 94.1%
growth [8]: 94.1%
growth [9]: 107%
growth [10]: 88.1%
growth [11]: 97.9%
growth [12]: 104%
growth [13]: 97.8%
growth [14]: 101%
growth [15]: 101%
growth [16]: 108%
growth [17]: 101%
growth [18]: 99.9%

COc1ccc(OC)c(/C=C2\Oc3cc(O)ccc3C2=O)c1
growth [1]: 98.6%
growth [2]: 91.4%
growth [3]: 85.8%
growth [4]: 60.3%
growth [5]: 103%
growth [6]: 68.3%
growth [7]: 93.7%
growth [8]: 96.1%
growth [9]: 100%
growth [10]: 75.7%
growth [11]: 92.2%
growth [12]: 85.6%
growth [13]: 101%
growth [14]: 86.7%
growth [15]: 89.3%
growth [17]: 80.8%
growth [18]: 92.9%

Cc1ccccc1-c1cc(-c2ccc(Br)s2)[nH]c(=O)c1C#N
growth [1]: 113%
growth [2]: 85.6%
growth [3]: 102%
growth [4]: 83.3%
growth [5]: 109%
growth [6]: 101%
growth [7]: 88.1%
growth [8]: 106%
growth [9]: 92.7%
growth [10]: 100%
growth [11]: 102%
growth [12]: 105%
growth [13]: 104%
growth [14]: 108%
growth [15]: 96.5%
growth [16]: 113%
growth [17]: 96%
growth [18]: 98.5%

CCCCCCCC/C=C\CCCCCCCCOc1cccc(CC(=O)NCC[N+](C)(C)C)c1
growth [1]: 106%
growth [2]: 92.6%
growth [3]: 69.7%
growth [4]: 92.6%
growth [5]: 68.6%
growth [6]: 93.4%
growth [7]: 71.2%
growth [8]: 78%
growth [9]: 92.9%
growth [10]: 59%
growth [11]: 61.9%
growth [12]: 85.9%
growth [13]: 51.8%
growth [14]: 88.6%
growth [15]: 3.34% (active)
growth [16]: 99.4%
growth [17]: 78.4%
growth [18]: 103%

NC(=O)c1cccc(-n2ccc3cc(NC(=O)Nc4ccc(Cl)c(Cl)c4)ccc32)n1
growth [1]: 88.3%
growth [2]: 68.3%
growth [3]: 86.8%
growth [4]: 95.5%
growth [5]: 80.7%
growth [6]: 74.5%
growth [7]: 57.6%
growth [8]: 59.2%
growth [9]: 50.7%
growth [12]: 80.9%
growth [13]: 106%
growth [14]: 68.2%
growth [15]: 87.9%
growth [16]: 82.9%
growth [17]: 58.5%
growth [18]: 91.8%

Cl.Fc1c[c-]c(-c2ccccn2)c(F)c1.[Pt].c1ccc([PH+](CC[PH+](c2ccccc2)c2ccccc2)c2ccccc2)cc1
growth [1]: -76.8% (active)
growth [2]: -99.2% (active)
growth [3]: -75.8% (active)
growth [4]: -92.4% (active)
growth [5]: -83.7% (active)
growth [6]: -97.9% (active)
growth [7]: -83.5% (active)
growth [8]: -43% (active)
growth [9]: -26.8% (active)
growth [10]: -6.03% (active)
growth [13]: -93.4% (active)
growth [14]: -87.8% (active)
growth [15]: -75.5% (active)
growth [16]: -97.2% (active)
growth [17]: -44.6% (active)
growth [18]: -35.4% (active)

COC(=O)c1c2c(c(C)[n+]([O-])c1C)C(=O)C=C(NCc1ccc(F)cc1)C2=O
growth [1]: -31.3% (active)
growth [2]: -57% (active)
growth [3]: -88.8% (active)
growth [4]: -21% (active)
growth [5]: 13.6%
growth [6]: -45.2% (active)
growth [7]: -0.887% (active)
growth [8]: 4.77% (active)
growth [10]: 2.14% (active)
growth [11]: -20.9% (active)
growth [12]: 2.54% (active)
growth [13]: -68.8% (active)
growth [15]: -59.4% (active)
growth [16]: -35.9% (active)
growth [17]: -16.6% (active)
growth [18]: -16.7% (active)

COc1cc2oc(-c3ccc(O)cc3)cc(=O)c2c(O)c1I
growth [1]: 103%
growth [2]: 87.8%
growth [3]: 100%
growth [4]: 93%
growth [5]: 109%
growth [6]: 98.7%
growth [7]: 96.6%
growth [8]: 94.9%
growth [9]: 111%
growth [10]: 79.3%
growth [11]: 87.1%
growth [12]: 96.3%
growth [13]: 104%
growth [15]: 114%
growth [16]: 117%
growth [17]: 103%
growth [18]: 98%

O=c1oc2ccccc2cc1-c1csc(N/N=C/c2cc3ccccc3nc2Cl)n1
growth [1]: 106%
growth [2]: 96.1%
growth [3]: 90.6%
growth [4]: 91%
growth [5]: 116%
growth [6]: 101%
growth [7]: 87.5%
growth [8]: 111%
growth [9]: 132%
growth [10]: 129%
growth [11]: 108%
growth [13]: 98.6%
growth [15]: 93.3%
growth [16]: 108%
growth [17]: 107%
growth [18]: 99.7%

From PubChem BioAssay (NCI)
